The panel holds about 79,000 compounds, 15% with a hit somewhere; the sample as a whole holds those more often. Activity calls are given as the source filed them. Rule as the data show it: active = growth inhibition above about 70%; inactive = the rest. *1 amine or outer side, *2 acyl side, *3 side chain or, on linkers, in order; H or OH if unused. Where a SMILES comes first, the peptide text is derived from it. Bridges are numbered along the chain shown (N, C = ends). Roman numbers before positions name the chains, in order. [ ]: non-standard residue; d: D form. Actinocin(9to1) = Cc1c2oc3c(C)ccc(C(=O)[*:1])c3nc-2c(C(=O)[*:2])c(N)c1=O; NMeT = CN[CH](C(=O)O)[CH](C)O; Abu = CC[CH](N)C(=O)O; Sar = CNCC(=O)O

The assay can be described thus: NCI Yeast Anticancer Drug Screen. Data for the cln2 rad14 strain (AID 165).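 Also: 0% = growth equal to vehicle treated cultures.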 Particulars: S. cerevisiae cln2 rad14 strain, at 50.0 µM, active compounds read high. Put shortly: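 Growth inhibition, relative to vehicle-treated controls, is the read-out. The test organism is a yeast strain with defined genetic alterations, cln2 rad14.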
On to `CN(C)c1ccc(/C=C/c2ccccc2)cc1`, for which the growth inhibition was -15.1% (inactive).

As for `OCC12OCC(O1)C(O)C(O)C2O` (stereo not given), the growth inhibition was -9.35% (inactive).

As for `COc1cccc(S(=O)(=O)c2c(C)cc(C)cc2C)c1`, the growth inhibition is -42% (inactive).

Regarding `CC1(c2ccc3cccc(F)c3c2)OC(=O)c2ccccc21` (stereo not given), the growth inhibition was -68.8% (inactive).

`Nc1[nH]c(=S)[nH]c(=O)c1N=Cc1ccc2c(c1)OCO2`: the growth inhibition is 12.7% (inactive).

Regarding `O=c1[nH]c(=O)c2nccnc2[nH]1`, the growth inhibition is 0.75% (inactive).

On to `O=C(O)c1ccc(Cl)cc1C(=O)c1ccc(Cl)cc1`, for which the growth inhibition is -42.9% (inactive).

For the compound `CCOC(=O)C1(C)CCC(C(=O)OC)C1=O` (stereo not given), the growth inhibition is -5.45% (inactive).

As for `CCCCCCC(c1ccc(N(C)C)cc1)c1ccc(N(C)C)cc1`, the growth inhibition is 13.1% (inactive).

In the case of `CCOC(=O)C(C(=O)OCC)=C(N)C(Cl)(Cl)Cl`, the growth inhibition was 14.8% (inactive).

For `COc1ccccc1OCc1nnc(SCC(=O)O)n1-c1ccccc1`, the growth inhibition is 11.6% (inactive).

For the compound `CCO/C([O-])=C(\C=N\S(=O)(=O)c1ccc(C)cc1)[n+]1ccc(C)cc1`, the growth inhibition is -17.1% (inactive).

For `Cc1ccc2nc(CN(CCO)CCO)cc(=O)n2c1`, the growth inhibition was 4% (inactive).

With `CCCCCCc1c(N)nc(N)[nH]c1=O`, the growth inhibition was -36.8% (inactive).

`CN(C)CCSS(=O)(=O)O`: the growth inhibition was 16.6% (inactive).

For `O=C(Nc1ccc(Cl)cc1)Nc1nnc(-c2cccc(-c3nnc(NC(=O)Nc4ccc(Cl)cc4)o3)c2)o1`, the growth inhibition was 21.7% (inactive).

For `CC(CC(=O)O)(CC(=O)O)c1ccccc1`, the growth inhibition is -7.3% (inactive).

For `NCS(=O)(=O)O`, the growth inhibition is 9.5% (inactive).

As for `Cc1cc(=O)n2[nH]nnc2n1`, the growth inhibition was 13.2% (inactive).

Turning to `Cc1cccc(C(C)(C)C)c1NC(=O)CC1C(=O)Nc2ccccc2S1(=O)=O` (stereo not given), the growth inhibition was 8.95% (inactive).

In the case of `C(=C\C(SCc1ccccc1)SCc1ccccc1)/c1ccccc1`, the growth inhibition was 3.55% (inactive).

On to `Cc1ccc(C)n1N(c1ccccc1)c1ccccc1`, for which the growth inhibition is -36.4% (inactive).

As for `CCCCc1c2c(nc3c1CCCC3=O)C(=O)CCC2`, the growth inhibition is 2% (inactive).

In the case of `COc1cccc(C2c3cc4c(cc3OC(C)(O)C2C)OCO4)c1OC` (stereo not given), the growth inhibition is 13.9% (inactive).

On to `CCC(N)C(=O)NC(C(N)=O)C(C)C` (stereo not given) (H-[Abu]-Val-NH2; configuration not given here), for which the growth inhibition was -42.4% (inactive).

For `O=C1c2cc3c(cc2CC12Cc1cc4c(cc1C2)CCC4)CCC3`, the growth inhibition was 7.45% (inactive).

Consider `Cc1cccc(C)c1NC(=O)C(=O)CC(=O)CO`, for which the growth inhibition was 10.8% (inactive).

Regarding `CCCCC(=O)c1ccc2ccccc2c1O`, the growth inhibition is -18% (inactive).

As for `C1CC2CCC1CN(C1COC(N3CC4CCC(CC4)C3)CO1)C2` (stereo not given), the growth inhibition was 58.4% (inactive).

Consider `c1ccc(Nc2ccc3ccccc3n2)cc1`, for which the growth inhibition is 14% (inactive).

Take `O=c1c2c(-c3ccccc3)onc2n(-c2ccccc2)c(=O)n1-c1ccccc1`: the growth inhibition is -10.6% (inactive).

Take `Cc1c2oc3c(C)ccc(C(=O)NC4C(=O)NC(C(C)C)C(=O)N5CCCC5C(=O)N(C)CC(=O)N(C)C(C(C)O)C(=O)OC4C)c3nc-2c(C(=O)NC2C(=O)NC(C(C)C)C(=O)N3CCCC3C(=O)N(C)CC(=O)N(C)C(C(C)O)C(=O)OC2C)c(N)c1=O` (stereo not given) (I: TVP[Sar][NMeT] / II: TVP[Sar][NMeT]; ester I:1-I:C, II:1-II:C; linker I:N-II:N via Actinocin(9to1); configuration not given here): the growth inhibition is 31.3% (inactive).

For `CCCCCCCCCCCCCCCCCC[N+](C)(C)Cc1c(Cl)c(Cl)c(Cl)c(Cl)c1Cl`, the growth inhibition was -18.9% (inactive).

With `C/C(=N\NC(=O)c1ccccc1O)c1cccc(/C(C)=N/NC(=O)c2ccccc2O)n1.O=S(=O)([O-])[O-].[Fe+2]`, the growth inhibition is -0.9% (inactive).

On to `CC1=CN2C(c3ccc(Cl)cc3)=NON(c3ccc(C)cn3)C2C=C1` (stereo not given), for which the growth inhibition is -50.8% (inactive).

Consider `O=C(Nc1ccccc1)C1(Cl)CCCCC1`, for which the growth inhibition is -16.9% (inactive).

Consider `O=C(O)CCCc1ccc(O)cc1`, for which the growth inhibition is 10.7% (inactive).

As to `COc1cc(/C=C2\SC(=S)N(/C=C(/C#N)C(=O)c3ccc4ccccc4c3)C2=O)cc(OC)c1OC`, the growth inhibition was 3.45% (inactive).

On to `NC(N)=NCCCC(O)C(=O)O` (stereo not given), for which the growth inhibition was -2.95% (inactive).

For the compound `CNn1c(-c2ccccc2)n[nH]c1=O`, the growth inhibition was 26.2% (inactive).

The values are drawn from PubChem BioAssay (NCI).
